Where “and” joins values, the source holds several entries; their conditions need not be identical. Identical values can stand only once. More than one record can exist for a structure, and the calls need not agree. Calls of active or inactive are those of the source.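 Rule for the calls, unless noted: active = inhibition at or above 50% relative to wild type and mutant plate controls; inactive = inhibition below 50%.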
Legend:
[1] = inhibitors of TNFa-induced NFkB p65 translocation, primary screen, imaging, HUVEC, MLSMR starter and 10KST1 sets (AID 438;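 active = inhibition above 20% together with a positive visual image hit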;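 note: compound added about 3h40 before a 20 min TNFalpha stimulation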;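 for inhibition: signal is the nuclear over cytoplasmic p65 intensity ratio per well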); settings: HUVEC TNFa-induced p65 nuclear translocation; cell count: measured here: nuclei count (cytotoxicity indicator), at 2.08 µM; inhibition: at 2 µM, stronger effect = higher value, 0% TNFa-plus-vehicle, 100% no-TNFa wells
[2] = inhibitors of mutant huntingtin aggregation, primary screen, imaging, exon1htt(103Q)mCFP cells, high-content imaging (AID 483;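 active = visual image review flags a hit and inhibition of aggregation exceeds 20%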;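 note: compound exposure lasted 3 days before fixation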;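 for nuclei count: percent of the per-plate median nuclei count of sample wells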); settings: exon1htt(103Q)mCFP cell line, aggregate imaging, at 2 µM; inhibition of aggregation: stronger effect = higher value; nuclei count: measured here: cell count, toxicity
[3] = inhibitors of E-selectin induction by TNFa, primary screen, imaging, HUVEC, immunofluorescence, MLSMR starter and 10KST1 sets (AID 487;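 active = visually confirmed hit in the image check and inhibition above 20%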;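 for inhibition: signal is fraction of cell area covered by stained E-selectin grains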;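 for nuclei count: 100% = median nuclei count of all wells on the same plate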); settings: HUVEC TNFalpha-induced E-selectin immunofluorescence imaging, at 2 µM; inhibition: stronger effect = higher value; nuclei count: measured here: cell number, toxicity
[4] = DUSP6 inhibitors restoring Erk phosphorylation by chemical complementation, primary imaging in DUSP6-transfected HeLa (AID 609;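 active = compounds giving at least 50% inhibition in the cell-based MKP-3 phosphatase rescue imaging test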;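 for inhibition: phospho-Erk level distribution per well compared with pooled transfected vehicle control wells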); settings: HeLa MKP-3 transfected, phospho-Erk imaging KS statistic, at 10 µM, cells stimulated with TPA for 15 min
[5] = target: Dual specificity protein phosphatase 6 (Homo sapiens) (UniProt Q16828); test: as above; settings: HeLa MKP-3 transfected, phospho-Erk imaging KS statistic; at 10 µM; stronger effect = higher value; cells stimulated with TPA for 15 min
[6] = target: Voltage-gated potassium channel subunit beta-2 (Rattus norvegicus) (UniProt P62483); test: KvBeta enzyme negative modulators, primary screen, biochemical, NADPH fluorescence (AID 622;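 active = fluorescence slope higher than the sample average by over 3 SD, cut at about -0.22 in these data, passing the limit was not always enough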;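 note: slope of raw intensity against log time taken from 70 to 1610 s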); settings: recombinant KvBeta, 4-cyanobenzaldehyde reduction, at 10 µM, stronger effect = higher value
[7] = target: Voltage-gated potassium channel subunit beta-2 (Rattus norvegicus) (UniProt P62483); test: KvBeta positive modulators, primary screen, biochemical, NADPH fluorescence (AID 623;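 active = NADPH fluorescence slope more negative than the mean of all samples by about 3 SD, 99.7% confidence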;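 note: fluorescence intensity change per second fitted from 20 to 320 s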); settings: Recombinant KvBeta, NADPH fluorescence decrease slope, 10 min; at 10 µM; stronger effect = lower value
[8] = target: Alpha-2C adrenergic receptor (Homo sapiens) (UniProt P18825); test: modulators of alpha2C/GIRK thallium flux, primary screen, cell-based, HEK293 alpha2C/GIRK1/2 (AID 624;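 active = fluorescence slope after compound addition differing from the mean of all screened samples at 99.7% confidence, in either direction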;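 note: slope of fluorescence ratio to pre-addition baseline per second over 15 to 24 s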); settings: thallium flux BTC fluorescence, at 10 µM, actives lie on both sides
[9] = inhibitors of larval lipid processing in zebrafish, primary screen, whole organism, PED6 fluorescence, gall bladder and intestine (AID 686;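 active = a full or partial loss of lipid-probe fluorescence in the fish gall bladder, intestine or both, judged by eye; inactive = no fluorescence loss, or compound toxic to the fish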;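 note: larvae 5 to 7 days old with five fish per well; signal comes from phospholipase A2 cleavage of quenched PED6 carried via bile; overnight exposure to compound and PED6 before scoring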); settings: Zebrafish larvae PED6 lipid processing, fluorescence scoring; screened at 20 µM (by protocol)
[10] = inhibitors of Chlamydomonas gravitaxis, primary screen, whole organism, Chlamydomonas reinhardtii, WT vs cilia-less mutant, absorbance, 96-well (AID 463189); settings: OD600 absorbance, 2 days, at 10 µM, stronger effect = higher value;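 note: 0% = wild type cc124 cells in DMSO and 100% = ciliumless bld1 mutant cells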
[11] = inhibitors of Sendai virus-induced IRF3 signaling, primary screen, TLR/RLR signaling modifier project, cell-based, Sendai virus stimulus, luciferase, 10K MLSCN set (AID 602276;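 active = inhibition at or above 50% at 10 µM; inactive = inhibition below 50%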;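 note: firefly luciferase from ISG56 promoter only with Renilla not read in this screen; 0% = Sendai virus plus DMSO and 100% = medium plus DMSO without virus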); settings: HEK293 RL24 IRF3 luciferase reporter, at 10 µM, stronger effect = higher value
[12] = inhibitors of poly I:C-induced TLR3 signaling, primary screen, cell-based, poly I:C stimulus, luciferase, 10K MLSCN set (AID 602277;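 active = inhibition of the reporter signal at or above 50%; inactive = inhibition below 50%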); settings: HEK293-TLR3 RL24 IRF3 luciferase reporter, at 10 µM, stronger effect = higher value
[13] = measured here: cell density z-score
[14] = measured here: nuclear c-Myc green intensity z-score
[15] = measured here: nuclear pErk red intensity z-score, stronger effect = higher value

Sequence of Voltage-gated potassium channel subunit beta-2 (Rattus norvegicus) (P62483 whole entry, looked up): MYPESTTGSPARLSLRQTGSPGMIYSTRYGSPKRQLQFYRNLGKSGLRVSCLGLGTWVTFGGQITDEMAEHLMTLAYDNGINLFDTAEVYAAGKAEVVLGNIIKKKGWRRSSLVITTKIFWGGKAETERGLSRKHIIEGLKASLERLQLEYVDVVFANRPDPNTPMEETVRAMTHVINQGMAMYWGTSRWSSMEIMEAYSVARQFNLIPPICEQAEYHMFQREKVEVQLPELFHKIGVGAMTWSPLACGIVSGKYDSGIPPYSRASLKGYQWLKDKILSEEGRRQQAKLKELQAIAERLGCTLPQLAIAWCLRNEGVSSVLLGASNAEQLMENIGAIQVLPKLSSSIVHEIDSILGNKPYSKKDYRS
Sequence of Dual specificity protein phosphatase 6 (Homo sapiens) (Q16828 whole entry, looked up): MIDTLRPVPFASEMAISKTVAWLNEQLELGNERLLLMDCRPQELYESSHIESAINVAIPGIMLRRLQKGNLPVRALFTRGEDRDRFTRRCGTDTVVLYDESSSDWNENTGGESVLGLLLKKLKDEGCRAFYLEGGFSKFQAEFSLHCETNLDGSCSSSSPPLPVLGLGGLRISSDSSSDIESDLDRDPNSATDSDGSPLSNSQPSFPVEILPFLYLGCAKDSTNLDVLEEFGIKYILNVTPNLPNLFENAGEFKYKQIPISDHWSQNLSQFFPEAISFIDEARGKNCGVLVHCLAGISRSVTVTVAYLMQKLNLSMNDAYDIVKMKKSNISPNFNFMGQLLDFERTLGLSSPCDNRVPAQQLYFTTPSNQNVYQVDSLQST
Sequence of Alpha-2C adrenergic receptor (Homo sapiens) (P18825 whole entry, looked up): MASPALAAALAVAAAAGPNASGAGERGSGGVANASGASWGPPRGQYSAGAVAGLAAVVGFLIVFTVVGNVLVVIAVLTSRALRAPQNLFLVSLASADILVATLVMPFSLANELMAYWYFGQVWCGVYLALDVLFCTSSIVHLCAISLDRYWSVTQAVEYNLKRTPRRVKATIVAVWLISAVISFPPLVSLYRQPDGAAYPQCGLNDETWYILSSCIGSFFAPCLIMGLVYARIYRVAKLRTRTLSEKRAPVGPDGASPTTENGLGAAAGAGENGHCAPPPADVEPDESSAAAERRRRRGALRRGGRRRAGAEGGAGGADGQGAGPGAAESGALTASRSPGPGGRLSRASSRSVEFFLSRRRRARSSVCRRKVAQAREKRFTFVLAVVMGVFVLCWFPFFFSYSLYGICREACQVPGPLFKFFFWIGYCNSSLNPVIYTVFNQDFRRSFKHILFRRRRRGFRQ

COC(=O)CSc1nc2sc3c(c2c(=O)n1C1CCCCC1)CCN(C)C3
cell count [1]: 390
inhibition [1]: -4.4% (inactive)
inhibition of aggregation [2]: -16% (inactive)
nuclei count [2]: 102%
inhibition [3]: -127% (inactive)
nuclei count [3]: 140%
z-score [4, 13]: -0.811
z-score [4, 14]: -0.963
z-score [4, 15]: 1.03
inhibition [5]: -8.59% (inactive)
fluorescence slope [6]: -0.289 (inactive)
NADPH fluorescence slope [7]: 2e-05 (inactive)
slope [8]: 0.00385 (inactive)
outcome [9]: inactive
inhibition [10]: 14.6% (inactive)
inhibition [11]: 15.7% (inactive)
inhibition [12]: 38.9% (inactive)

COc1ccc(Cl)cc1C(=O)NCCc1ccc(S(=O)(=O)NC(=O)NC2CCCCC2)cc1
cell count [1]: 517
inhibition [1]: -3.1% (inactive)
inhibition of aggregation [2]: -17.2% (inactive)
nuclei count [2]: 105%
inhibition [3]: 48.6% (inactive)
nuclei count [3]: 80.7%
z-score [4, 13]: 0.545
z-score [4, 14]: -1.59
z-score [4, 15]: -0.882
inhibition [5]: 5.79% (inactive)
fluorescence slope [6]: -0.462 (inactive)
NADPH fluorescence slope [7]: -5.3e-05 (inactive)
slope [8]: 0.00532 (inactive)
outcome [9]: inactive
inhibition [10]: 3.54% (inactive) and -10.9% (inactive)
inhibition [11]: 19.2% (inactive)
inhibition [12]: 42.8% (inactive)

O=C(/C=C/c1ccccc1)c1ccccc1
cell count [1]: 614
inhibition [1]: -6.5% (inactive)
inhibition of aggregation [2]: -4.6% (inactive)
nuclei count [2]: 98.3%
inhibition [3]: -56.5% (inactive)
nuclei count [3]: 113%
z-score [4, 13]: 0.266
z-score [4, 14]: 0.631
z-score [4, 15]: 0.428
inhibition [5]: 23.2% (inactive)
fluorescence slope [6]: -0.452 (inactive)
NADPH fluorescence slope [7]: -2.2e-05 (inactive)
slope [8]: 0.0047 (inactive)
outcome [9]: inactive
inhibition [10]: 21.2% (inactive)
inhibition [11]: -12.6% (inactive)
inhibition [12]: -54.9% (inactive)

CN1CCN(CCCN2c3ccccc3Sc3ccc(Cl)cc32)CC1
cell count [1]: 625
inhibition [1]: -0.8% (inactive)
inhibition of aggregation [2]: 6.1% (inactive)
nuclei count [2]: 98.7%
inhibition [3]: -67.5% (inactive)
nuclei count [3]: 115%
z-score [4, 13]: 0.0938
z-score [4, 14]: 1.34
z-score [4, 15]: 0.8
inhibition [5]: 30.1% (inactive)
fluorescence slope [6]: -0.449 (inactive)
NADPH fluorescence slope [7]: 1.3e-05 (inactive)
slope [8]: 0.00441 (inactive)
outcome [9]: inactive
inhibition [10]: 96.7% (active) and 24.7% (inactive)
inhibition [11]: 17.3% (inactive)
inhibition [12]: 22.7% (inactive)

CC(COc1ccccc1)NC(C)C(O)c1ccc(O)cc1 (stereo not drawn)
cell count [1]: 534
inhibition [1]: -7.4% (inactive)
inhibition of aggregation [2]: -13.1% (inactive)
nuclei count [2]: 100%
inhibition [3]: -135% (inactive)
nuclei count [3]: 121%
z-score [4, 13]: -1.06
z-score [4, 14]: -0.532
z-score [4, 15]: 0.827
inhibition [5]: -12.3% (inactive)
fluorescence slope [6]: -0.54 (inactive)
NADPH fluorescence slope [7]: 4.6e-06 (inactive)
slope [8]: 0.00639 (inactive)
outcome [9]: inactive
inhibition [10]: -3.83% (inactive)
inhibition [11]: -5.16% (inactive)
inhibition [12]: -30% (inactive)

COC(=O)c1cc(Br)c(=O)n(CCc2ccc(F)cc2)c1
cell count [1]: 595
inhibition [1]: -7.1% (inactive)
inhibition of aggregation [2]: -4.6% (inactive)
nuclei count [2]: 93.4%
inhibition [3]: 6.1% (inactive)
nuclei count [3]: 151%
z-score [4, 13]: -0.681
z-score [4, 14]: 0.872
z-score [4, 15]: 1.23
inhibition [5]: 1.9e-07% (inactive)
fluorescence slope [6]: -0.324 (inactive)
NADPH fluorescence slope [7]: -5.7e-05 (inactive)
slope [8]: 0.00485 (inactive)
outcome [9]: active; no signal in intestine only
inhibition [10]: -7.76% (inactive)
inhibition [11]: 4.86% (inactive)
inhibition [12]: 5.55% (inactive)

Cc1ccc(S(=O)(=O)NCC(=O)OCN2C(=O)c3ccccc3C2=O)cc1
cell count [1]: 416
inhibition [1]: -4.7% (inactive)
inhibition of aggregation [2]: -19.8% (inactive)
nuclei count [2]: 85.7%
inhibition [3]: -23.1% (inactive)
nuclei count [3]: 93.4%
z-score [4, 13]: -0.341
z-score [4, 14]: -0.796
z-score [4, 15]: 0.197
inhibition [5]: 7.93% (inactive)
fluorescence slope [6]: -0.574 (inactive)
NADPH fluorescence slope [7]: 4e-05 (inactive)
slope [8]: 0.00572 (inactive)
outcome [9]: inactive
inhibition [10]: 45.3% (inactive)
inhibition [11]: 11.3% (inactive)
inhibition [12]: -3.4% (inactive)

CC(=O)Oc1cc(C(C)C)c(OCCN(C)C)cc1C
cell count [1]: 467
inhibition [1]: -9.4% (inactive)
inhibition of aggregation [2]: 22.4% (inactive)
nuclei count [2]: 95.3%
inhibition [3]: -10.4% (inactive)
nuclei count [3]: 108%
z-score [4, 13]: -0.0151
z-score [4, 14]: 0.045
z-score [4, 15]: -0.157
inhibition [5]: 13.3% (inactive)
fluorescence slope [6]: -0.475 (inactive)
NADPH fluorescence slope [7]: -5.3e-05 (inactive)
slope [8]: 0.0046 (inactive)
outcome [9]: inactive
inhibition [10]: 6.3% (inactive) and 24.6% (inactive)
inhibition [11]: 15% (inactive)
inhibition [12]: 49.2% (inactive)

CCCCOc1ccc(-c2nnc(N)s2)cc1
cell count [1]: 634
inhibition [1]: -17.7% (inactive)
inhibition of aggregation [2]: -7.4% (inactive)
nuclei count [2]: 104%
inhibition [3]: -23.7% (inactive)
nuclei count [3]: 146%
z-score [4, 13]: -0.283
z-score [4, 14]: 0.709
z-score [4, 15]: 0.136
inhibition [5]: -15% (inactive)
fluorescence slope [6]: -0.405 (inactive)
NADPH fluorescence slope [7]: -6.4e-05 (inactive)
slope [8]: 0.00759 (inactive)
outcome [9]: inactive
inhibition [10]: 2.26% (inactive)
inhibition [11]: -42.6% (inactive)
inhibition [12]: -89.4% (inactive)

Source: PubChem BioAssay
